About 8,600 (12%) of roughly 69,000 compounds showed an effect of 50% or more. For the sample, strong results were picked, then their nearest neighbours and some compounds at random.
What follows are compounds tested on Plasmodium berghei (assay: Screen against P. berghei liver stage (PbLuc), transformed with Luciferase, at 10uM). Settings: tested at 10 uM.
Format: functional, HepG2
`Cc1ccc2[nH]c(C(=O)N3CCCC3Cn3cccn3)cc2c1` (stereo not drawn) showed an INHIBITION of 16.8%.
`O=S(=O)(C1CC1)N1CCO[C@@H]2CN(Cc3cccs3)C[C@@H]2C1` gave an INHIBITION of -23.4%.
`CC(C)O[C@H]1CN(C(=O)CCN2CCCCO2)C[C@@H]1O` showed an INHIBITION of 57.6%.
`Cc1cncc(C2CCN(Cc3ccc(S(C)(=O)=O)cc3)CC2)n1` gave an INHIBITION of 25.3%.
For `CNC(=O)[C@@]12CCO[C@@H]1CCN(S(=O)(=O)c1cccnc1)C2`, the INHIBITION was 23.9%.
In the case of `O=C(COCC1CC1)N1CCCC1c1nc(-c2ccccc2F)c[nH]1` (stereo not drawn), the INHIBITION is reported as 46.4%.
`CCc1ccc(CN2C[C@@H]3COC[C@H](NS(C)(=O)=O)[C@@H]3C2)o1` was tested, and the INHIBITION was -12.2%.
Compound `Cc1noc(C)c1CN1CCCC1c1c(C)nn(C)c1Cl` (stereo not drawn) has an INHIBITION of -16%.
`Fc1ccccc1C(CNc1ccncn1)N1CCCC1` (stereo not drawn) showed an INHIBITION of 43.4%.
For `CN(C)C(=O)N[C@@H]1CN(C2CCOCC2)[C@@H]2CCCO[C@@H]21`, the INHIBITION was 20.1%.
Compound `COCCN1CC[C@@H]2OC(COCC(=O)N3CCCC3)CC[C@@H]21` (stereo partly drawn) has an INHIBITION of -36%.
`CC(C)(C)C(=O)Nc1cnn(-c2ccccc2S(C)(=O)=O)c1` was tested, and the INHIBITION was -0.125%.
In the case of `O=C(c1ccco1)N1C[C@H]2CCCN(Cc3cccs3)[C@H]2C1`, the INHIBITION is reported as 37%.
`Cc1nc2[nH]cnc(Nc3cc(C)n(C)n3)c-2n1` was tested, and the INHIBITION was -6.42%.
`CCCn1nc2c(cc1=O)CN(Cc1c(C)noc1C)CC2` showed an INHIBITION of 2.69%.
Compound `CC(Cc1ccco1)NC(=O)Nc1ccc(N2CCCC2)nc1` (stereo not drawn) has an INHIBITION of 21.425%.
`O=C(NCc1ccccc1)N1CCc2ncnc(NC3CC3)c2CC1` showed an INHIBITION of 40.3%.
`CCC(C)N(Cc1cccnc1)C(=O)c1ccc(OC)cc1O` (stereo not drawn) gave an INHIBITION of 32.9%.
Work on `Cc1cnc(C(=O)N2CCC3(CC2)C(=O)NCCN3CC(C)C)cn1` yielded an INHIBITION of 26.5%.
With `COCCn1ccc2c(NC(=O)c3n[nH]c4c3CCC4)cccc21` the INHIBITION was 9.57%.
Work on `COc1ccccc1COCC(O)CN1CC(n2cccn2)C1` (stereo not drawn) yielded an INHIBITION of 19.85%.
Work on `Cc1cncc(C(=O)N2CCO[C@H]3[C@H](Oc4ccccn4)CC[C@@H]32)c1` yielded an INHIBITION of 72.9%.
Compound `N#Cc1cccnc1NCCNC(=O)N1CCSCC1` has an INHIBITION of 14.6%.
`CC(C)NC(=O)N1CCN(CC2CC2)CC2(CC(=O)N(C)C2)C1` (stereo not drawn) was tested, and the INHIBITION was 79.5%.
`CN(C)Cc1csc(-c2nccn2Cc2ccsc2)c1` was tested, and the INHIBITION was 66.1%.
For `c1ccc(CN2Cc3nccn3CC(Cn3cncn3)C2)nc1` (stereo not drawn), the INHIBITION was -37.9%.
`Cc1[nH]ncc1CCCNC(=O)Nc1ccc(C#N)cc1` was tested, and the INHIBITION was -70.3%.
With `COc1cccc(N2CCN(Cc3ccc4[nH]ccc4c3)CC2=O)c1` the INHIBITION was 10.2%.
With `Cc1cccc2nc(CN3CCC(N4CCN(C)C4=O)CC3)cn12` the INHIBITION was -54.1%.
`c1cnc(-c2nn3c(CN4CCCCCC4)nnc3s2)cn1` showed an INHIBITION of 21.7%.
Compound `COCCN1C[C@@H]2CN(Cc3cccc(C)n3)C[C@@H]2C1=O` has an INHIBITION of 14.1%.
`CCC1CN(c2ncnc3nc[nH]c23)CCO1` (stereo not drawn) gave an INHIBITION of -2.03%.
`Cn1ncc2c(=O)[nH]c(CN3CCCC3CC(C)(C)C)nc21` (stereo not drawn) showed an INHIBITION of 19.6%.
Work on `O=C(NC1CC1)N1CCc2ncnc(-c3ccncc3)c2CC1` yielded an INHIBITION of -17%.
Compound `COCC(=O)N1CCc2cccc(S(=O)(=O)N3CCN(C)CC3)c2C1` has an INHIBITION of 8.51%.
`Cc1cccc(-n2ncc3c2CCCC3NCc2cnn(C)c2C)c1C` (stereo not drawn) showed an INHIBITION of 33.4%.
`CCCc1cnc(C)nc1N1CCC(F)(F)CC1` was tested, and the INHIBITION was -40.6%.
`Cc1nn(C)c(C)c1CCC(=O)NCC1(C(N)=O)CCOCC1` showed an INHIBITION of 26.4%.
`O=C(CCc1nccs1)N1CCN(c2nccs2)CC1` showed an INHIBITION of -2.19%.
In the case of `CC(C)c1nccn1CCC(=O)NCC(C)(O)c1ccco1` (stereo not drawn), the INHIBITION is reported as -33.4%.
For `CNC(=O)[C@@H]1[C@@H](c2ccccc2)CN2CCN(Cc3ccco3)C[C@H]12`, the INHIBITION was 57%.
Compound `O=C(NCc1ccccc1Cn1cncn1)C1CCCCC1` has an INHIBITION of 30.6%.
`Cc1cc(CN2CCN(c3ccc4nncn4n3)C(C)C2)on1` (stereo not drawn) gave an INHIBITION of 26.5%.
Work on `O=C(c1cccs1)N1CCc2ncc(Cn3cncn3)n2CC1` yielded an INHIBITION of 22.9%.
`CCOc1cc(CN(C)CC(=O)O)ccc1OC(F)F` showed an INHIBITION of 21%.
`CC(C)N1CCc2c(CNC(=O)c3nccn3C)cncc2C1` showed an INHIBITION of 24%.
For `O=C1CSC(c2ccc(O)cc2)c2sccc2N1` (stereo not drawn), the INHIBITION was 88.1%.
Work on `CN(C)C(=O)N1Cc2ccccc2C2(CCNCC2)C1` yielded an INHIBITION of 12.4%.
With `CC(C)OCCCNC(=O)CS(=O)(=O)Cc1ccc(C(C)(C)C)cc1` the INHIBITION was -27.8%.
Work on `COc1cccc(CNC(=O)c2ccccc2-n2cc(CN)cn2)c1` yielded an INHIBITION of 5.11%.
With `N#Cc1ccc(OC2CCN(C(=O)COCC3CCCO3)CC2)cc1` (stereo not drawn) the INHIBITION was -13.9%.
`O=C(Cc1c(F)cccc1Cl)Nc1cc(N2CCCC2)ncn1` was tested, and the INHIBITION was -27.8%.
`CCO[C@@H]1CC[C@H]2[C@H]1OCCN2Cc1ccc(F)cc1` gave an INHIBITION of 8.52%.
`O=C(CCC(F)(F)F)N1CCCC2(CCC(=O)N(CC3CC3)C2)C1` (stereo not drawn) showed an INHIBITION of 59.4%.
Work on `CCCS(=O)(=O)N1CCC2(CC1)CCn1c(-c3cnn(C)c3)cnc12` yielded an INHIBITION of 85.4%.
In the case of `CCCN1CCC(CC(=O)NCc2cc(C)nn2C)CC1`, the INHIBITION is reported as 22.3%.
`CN(Cc1ccncc1)C1COC2(CCN(Cc3nccn3C)CC2)C1` (stereo not drawn) gave an INHIBITION of 73%.
Compound `c1cnc(N2CCN(C3CCC[C@@H]4CN(CC5CC5)C[C@H]34)CC2)nc1` (stereo partly drawn) has an INHIBITION of -34.7%.
With `Cc1nn(C)c2c(NCc3ccncc3)nc(C3CC3)nc12` the INHIBITION was -6.91%.
For `O=C(C1CC1)N1CCC2(CC1)CNCc1ccccc12`, the INHIBITION was 74.8%.
`Cc1ccc(NC(=O)N(C)Cc2cnn(C)c2)cc1OCC(F)F` showed an INHIBITION of 52.7%.
Work on `CC(C)N1CCC(Nc2ccn(C)n2)C1=O` (stereo not drawn) yielded an INHIBITION of 23.1%.
Compound `Cc1ccc(Nc2nccc(C3CN(CC(N)=O)C3)n2)nc1` has an INHIBITION of 46.6%.
`Cn1cncc1CN1C[C@@H]2OCCN(c3ncccn3)[C@@H]2C1` gave an INHIBITION of 63.7%.
Compound `CC(=O)c1ccc(-c2cnn(CC(=O)Nc3ccnn3C)c2)nc1` has an INHIBITION of 46.1%.
Compound `CC(C)(C)C1CCC(O)(CNC(=O)CCS(C)(=O)=O)CC1` (stereo not drawn) has an INHIBITION of -23.2%.
`Cc1c[nH]nc1C1CCN(c2cnccn2)C1` (stereo not drawn) was tested, and the INHIBITION was 9.745%.
With `CC(=O)Nc1cccc(OCCNC(=O)N(C)Cc2ccccc2)c1` the INHIBITION was 80.8%.
`COC(C)(C)CC(C)NCc1cc(-c2ccco2)on1` (stereo not drawn) gave an INHIBITION of 29.2%.
In the case of `CN(Cc1nnc2n1CCC2)C(=O)CCc1ccc2c(c1)OCO2`, the INHIBITION is reported as -21.8%.
Work on `N#Cc1ccccc1C(=O)NCCC1CN(Cc2ccco2)CCO1` (stereo not drawn) yielded an INHIBITION of 23.3%.
`CC(NC(=O)Nc1cccnc1N1CCCC1)c1ccn(C)c1` (stereo not drawn) showed an INHIBITION of 62.6%.
`CS(=O)(=O)NCC1CCCCN1C(=O)c1csc(-c2ccsc2)n1` (stereo not drawn) was tested, and the INHIBITION was -89.3%.
With `C=Cc1ccc(C(=O)N2CCCC(Nc3ccc(OC)cc3)C2)cc1` (stereo not drawn) the INHIBITION was 73.5%.
`Cn1c(CN2CCN(CC3CCCO3)CC2)nc2ccccc21` (stereo not drawn) showed an INHIBITION of 27.6%.
In the case of `O=C(C1CCCN(Cc2cccc(F)c2)C1)N1CCc2sccc2C1` (stereo not drawn), the INHIBITION is reported as 14.1%.
Compound `C[C@H](NC(=O)C1CCCC1)c1nc2cc(-c3ccc(F)cc3)ncn2n1` has an INHIBITION of 58.1%.
In the case of `CC(C)c1ncc(CNC2(c3ccc(Cl)cc3)CC2)cn1`, the INHIBITION is reported as -33.4%.
With `CC(C)c1noc(C(C)N2CCN(Cc3cccnc3)CC2)n1` (stereo not drawn) the INHIBITION was 15.5%.
`Cc1cnn(CC2CN(CCS(C)(=O)=O)CCO2)c1` (stereo not drawn) showed an INHIBITION of -31.4%.
For `O=C(CCOc1ccccc1F)N1CCCC1Cn1cccn1` (stereo not drawn), the INHIBITION was 29.2%.
`O=C(N1CCOCC1)[C@@]12CCO[C@@H]1CCN(C1CCC1)C2` gave an INHIBITION of 16.8%.
`Cc1cc(CN(C)C(=O)NC2CCN(c3ncccn3)CC2)no1` was tested, and the INHIBITION was 27.1%.
`COc1ccc(C[C@H]2CN(Cc3ccoc3)CC[C@H]2OC)cc1` showed an INHIBITION of 63.3%.
With `CCc1c(C(=O)N2C[C@@H]3CC[C@H]2CN(c2cnccn2)C3)csc1C` the INHIBITION was -59.5%.
Work on `CC(C)CN1C[C@@H]2CN(C(=O)[C@H]3CCCO3)C[C@@H]2C1=O` yielded an INHIBITION of 17.4%.
Work on `O=C(c1ccccc1)N1CCC[C@]2(C[C@@H](Oc3ncccc3F)CO2)C1` yielded an INHIBITION of 5.96%.
`O=C1CCC2(CCC(NC3CCOC3)CC2)N1Cc1ccccc1` (stereo not drawn) showed an INHIBITION of -17.1%.
`COc1ccccc1CNC(=O)N1CCCC(CO)C1` (stereo not drawn) was tested, and the INHIBITION was -10.7%.
With `CC(NC(=O)NCCC1=CCCCC1)c1nncn1C` (stereo not drawn) the INHIBITION was 15.7%.
In the case of `Cc1ccc(CNC(=O)c2cc(NC(=O)C3CC3)n(C)n2)o1`, the INHIBITION is reported as -8.95%.
`CCC(C#N)NC(=O)c1cc(Br)c2c(c1)OCCO2` (stereo not drawn) was tested, and the INHIBITION was -36.1%.
`Cc1ccc(NC2CCN(C(=O)Cn3nc(C)cc3C)CC2)nn1` gave an INHIBITION of 3.81%.
`CCN1C(=O)C2(CCOCC2)c2cc(NC(=O)COC)ccc21` was tested, and the INHIBITION was -19.8%.
`CC1c2ncc(Cn3cncn3)n2CCN1C(=O)N(C)C` (stereo not drawn) was tested, and the INHIBITION was 49%.
Work on `CN(Cc1ccco1)[C@@H]1CN(Cc2cccnc2)[C@@H]2CCCO[C@H]12` yielded an INHIBITION of 55.5%.
For `CNC(=O)CS(=O)(=O)C1CCN(S(=O)(=O)c2cccc(Cl)c2C)CC1`, the INHIBITION was 80%.
In the case of `Cc1ccc(OCc2occc2C(=O)N2CCOC(C(=O)O)C2)cc1` (stereo not drawn), the INHIBITION is reported as -0.71%.
`Cc1ccc(CNC2CCN(CCc3ccncc3)CC2)cc1C` was tested, and the INHIBITION was 15.1%.
Compound `Cc1ccc(-n2cnc(Cl)c2CO)cc1` has an INHIBITION of 40.9%.
Work on `CC(C)OCc1ncn2c1CN(Cc1nccs1)CCC2` yielded an INHIBITION of 46.2%.
`O=C(c1ccc(Cl)cc1F)N1CCC(Cn2cc(CO)nn2)CC1` was tested, and the INHIBITION was 6.67%.
`CCCS(=O)(=O)N1C[C@@H]2C[C@H](C(=O)N(C)C)[C@H](C1)O2` gave an INHIBITION of 49.7%.

Source: ChEMBL document CHEMBL4513216, “Probing the Open Global Health Chemical Diversity Library for Multistage-Active Starting Points for Next-Generation Antimalarials” (ACS Infect Dis, 2020)
